# Measured values published in PubChem BioAssay (EPA / NIEHS).
# Several values for one entry are separate records, joined by “and”; a condition that tells them apart may be missing. Equal values may be shown once. Inconclusive results are not listed. More than one record can exist for a structure, and the calls need not agree. Activity calls are given as the source filed them. Rule for the calls, unless noted: active = hit-call score of the fitted dose curve at least 0.9, where 1 is the maximum; inconclusive = response in the unintended direction; inactive = score below 0.9.
# How the values were obtained:
# [1] = ATG_XTT_Cytotoxicity: Cytotoxicity Assessment in the Attagene TRANS-FACTORIAL HepG2 Assay (AID 2283584);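 for AC50: cells exposed to compound for 24 h before reading; active means loss of viability signal versus DMSO baseline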
# Method in brief: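 XTT readout of cell number in transfected HepG2 cells, 24 h post-dosing; DMSO serves as negative control and baseline, with activity taken as loss of viability signal.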
# [2] = read-out: UDP glucuronosyltransferase (UGT1A6), UGT1A6 (gene 54578); test: LTEA_HepaRG_UGT1A6: Life Technologies and Expression Analysis (LTEA) Assay for UDP glucuronosyltransferase (UGT1A6) using HepaRG (AID 2283539; active = hit-call score of the fitted dose curve at least 0.9, where 1 is the maximum; inactive = score below 0.9); settings: mRNA level, 48 h; actives raise or lower the signal
# Experimental: LTEA_HepaRG is a cell based, multiplexed-readout assay that uses HepaRG, a human liver cell line, with measurements taken at 48 hours after chemical dosing on a 96-well plate.LTEA_HepaRG_UGT1A6 is one of 102 assay component(s) measured in the LTEA HepaRG cell culture assay. It is a marker of NR mediated metabolism.Data from the assay component LTEA_HepaRG_UGT1A6 was analyzed into 1 endpoint. This assay endpoint, LTEA_HepaRG_UGT1A6, was analyzed with bidirectional fitting relative to DMSO as the negative control and baseline of activity. Using a type of inducible reporter, measures of mRNA induction for gain or loss-of-signal activity can be used to understand regulation of transcription factor activity. To generalize the intended target to other relatable targets, this assay endpoint is annotated to the transferase intended target family, where the subfamily is glucuronosyltransferase.
# A total of 1060 chemcials from the ToxCast library were tested in eight-point concentration-response experiments. Cell culture and cytotoxicity assays were conducted at Thermo Fisher Scientific's Custom Services facility (Madison, WI). A single lot of human HepaRG cells (Thermo Fisher Scientific, Frederick, MD) was used for the cell culture experiments. 96-well format collagen type I coated plates of human HepaRG cells were prepared using established methods. Briefly, cryopreserved HepaRG cells were thawed, plated at a density of approximately 100,000 cells/well in HepaRG Thaw, Plate, and General Purpose media (HPRG770, Thermo Fisher Scientific), and incubated for 48 hours. 0.5% DMSO was selected as vehicle control to balance the requisite need of DMSO in HepaRG cultures to maintain differentiation (for example, baseline metabolism, proportions of hepatocytes vs. cholangiocytes), while enabling further hepatic receptor pathway activation (for example, PXR and CAR) in response to chemical exposure. 48 hours after plating, the culture medium was replaced with HepaRG Serum-Free Incudtion Media. Cells were exposed to each test chemical in duplicate and maintained in CO2 incubators for another 48 hours. Chemical plates were thawed to room temperature and 200x concentrations of treatment groups were prepared. 8-point conentration-reponse curves were made with the highest exposure at 100 uM, followed by half-log dilutions, all in 0.5% DMSO. Each test plate contained variouse controls, induction positive controls (1mM phenobarbital), cytotoxicity positive controls ([…] aflatoxin B1), vehicle controls (0.5% DMSO), and total lysis controls (0.5% DMSO). Cell morphology images were taken using an Essen IncuCyte FLR automated microscope, with six 96-well plates imaged in about 24 minutes. Images were captured and exported and JPEG files. Spent culture media was transfered to black-well plates for the LDH assay, and remaining media was sorted at -80 C for later use. Cells were treated with RLT buffer and frozen until shipped for gene expression analysis. Total RNA was isolated from the cell suspension in 75 uL of Buffer RLT (Qiagen, Germantown, MD 20874) by Quintiles/Expression Analysis (Durham, NC) using a custom isolation procedure. Total RNA from each plate well was transferred to a preamplification plate. Fluidigm's 96.96 Dynamic ArrayTM (Fluidigm, Amsterdam, the Netherlands) technology was used for gene expression analyses by quantitative reverse transcription polymerase chain reaction (qRT-PCR, performed by Quintiles/Expression Analysis, Durham, NC)89. Standard TaqManTM Assays (Applied Biosystems/ThermoFisher Scientific, Foster City, CA) were used to assess the expression of 93 genes selected based on their selectivity and sensitivity to important hepatic receptors known to be modulated by environmental chemicals; importance in human hepatocyte functionality; and hepatotoxicity. […]
# [3] = read-out: X-box binding protein 1 (XBP1), XBP1 (gene 7494); test: LTEA_HepaRG_XBP1: Life Technologies and Expression Analysis (LTEA) Assay for X-box binding protein 1 (XBP1) using HepaRG (AID 2283540; active = hit-call score of the fitted dose curve at least 0.9, where 1 is the maximum; inactive = score below 0.9); settings: mRNA level, 48 h; actives raise or lower the signal
# Method in brief: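 HepaRG, 48 h exposure, 8-pt half-log CRC top 100 uM, 0.5% DMSO vehicle, duplicates. Readout: TaqMan qRT-PCR of XBP1 mRNA, housekeeping-normalised (ACTB/GAPDH/POLR2A); bidirectional fit vs DMSO baseline.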
# [4] = LTEA_HepaRG_LDH_cytotoxicity: Cytotoxicity Assessment in the Life Technologies and Expression Analysis (LTEA) Assay (AID 2283563);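 for AC50: LDH activity released into spent culture medium as a marker of cell death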
# Method in brief: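 HepaRG (human liver line), 48 h exposure, 8-pt half-log series from 100 uM, 0.5% DMSO vehicle, duplicates. Read-out: LDH in spent medium. Positive-direction fit vs DMSO baseline.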
# [5] = TOX21_p53_BLA_p2_viability: Viability Assessment in the Tox21 HCT-116 p53 Agonism Beta-lactamase Assay, Phase 2 (AID 2283591);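 note: actives lower the ATP signal meaning cytotoxicity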
# Method in brief: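 HCT-116 p53-bla cells (4000/well) rested 5 h at 37C, then received compounds in DMSO (217-fold dilution) for 16 h at 37C, 5% CO2. After the CCF4 read, CellTiter-Glo was added; ATP luminescence was read after 30 min at room temperature.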
# [6] = biological target: Cellular tumor antigen p53 (Homo sapiens) (UniProt P04637); test: TOX21_p53_BLA_p2_ratio: Tox21 HCT-116 p53 Agonism Beta-lactamase Assay, Ratio, Phase 2 (AID 2283592)
# Chain of Cellular tumor antigen p53 (Homo sapiens) (P04637 whole entry, looked up): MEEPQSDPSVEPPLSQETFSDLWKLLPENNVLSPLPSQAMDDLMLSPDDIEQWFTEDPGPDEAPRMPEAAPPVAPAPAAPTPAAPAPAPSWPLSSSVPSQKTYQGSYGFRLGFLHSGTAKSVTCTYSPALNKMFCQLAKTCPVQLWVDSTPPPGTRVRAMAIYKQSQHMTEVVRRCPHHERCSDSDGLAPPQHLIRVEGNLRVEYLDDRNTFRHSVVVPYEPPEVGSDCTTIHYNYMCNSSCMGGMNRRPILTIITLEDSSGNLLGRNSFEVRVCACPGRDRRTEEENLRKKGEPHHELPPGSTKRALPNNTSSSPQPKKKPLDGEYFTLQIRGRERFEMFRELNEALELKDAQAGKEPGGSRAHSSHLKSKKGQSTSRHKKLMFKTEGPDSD
# Method in brief: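 Readout: blue/green (460/530 nm) FRET emission ratio after 2 h CCF4-AM loading at room temperature, excitation 405 nm. HCT116 p53 bla cells, 16 h compound exposure at 37C, 5% CO2; agonist direction fitted against DMSO baseline.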
# [7] = TOX21_p53_BLA_p3_viability: Viability Assessment in the Tox21 HCT-116 p53 Agonism Beta-lactamase Assay, Phase 3 (AID 2283593);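 note: cells exposed to compound for 16 h before reading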
# Method in brief: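 HCT-116 cells (4000/well) rested 5 h at 37C, then got DMSO compounds by pin tool (217-fold dilution) for 16 h at 37C, 5% CO2. After the bla read, CellTiter-Glo was added and luminescence read at 30 min, room temperature.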
# [8] = TOX21_p53_BLA_p4_viability: Viability Assessment in the Tox21 HCT-116 p53 Agonism Beta-lactamase Assay, Phase 4 (AID 2283597);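 note: hits lower the luminescence signal meaning cytotoxicity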
# Method in brief: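 ATP content by CellTiter-Glo luminescence, 30 min RT, read after the beta-lactamase ratio step. Cells: HCT116, 4000/well, compound added after 5 h, exposure 16 h at 37C. Signal loss = reduced viability.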
# [9] = biological target: Cellular tumor antigen p53 (Homo sapiens) (UniProt P04637); test: TOX21_p53_BLA_p5_ratio: Tox21 HCT-116 p53 Agonism Beta-lactamase Assay, Ratio, Phase 5 (AID 2283599)
# Method in brief: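 HCT-116 cells carrying a p53-inducible beta-lactamase reporter were seeded at 4000 cells/well and dosed after 5 h with compound in DMSO (217-fold dilution). After 16 h at 37C, CCF4-AM substrate was added for 2 h, and the 460/530 nm emission ratio was scored as gain-of-signal versus DMSO.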
# [10] = biological target: Cellular tumor antigen p53 (Homo sapiens) (UniProt P04637); test: TOX21_p53_BLA_p3_ratio: Tox21 HCT-116 p53 Agonism Beta-lactamase Assay, Ratio, Phase 3 (AID 2283596)
# Method in brief: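 Cells were seeded at 4000/well, rested 5 h at 37C, then dosed with DMSO compound solutions (217-fold dilution) for 16 h. CCF4-AM substrate was loaded for 2 h at room temperature, and the 460/530 nm emission ratio was fitted for gain of signal versus DMSO.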
structure (smiles),measurement,setting,value
Cc1cccc(C)c1,outcome,[1],inactive
CCCCCCCCSCc1cc(C)c(O)c(CSCCCCCCCC)c1,outcome,[1],inactive
CCCC1CCOC(C)S1 (configuration not stated),outcome,[1],inactive
CC(=O)CCC(=O)O,outcome,[1],inactive
O=C1OCc2ccccc21,outcome,[1],inactive
C[N+](C)(C)CCO,outcome,[1],inactive
NNC(=O)OCc1ccccc1,outcome,[1],inactive
C=CC(=O)OCC(CO)(COC(=O)C=C)COC(=O)C=C,outcome,[1],inactive
C1CCCNCC1,outcome,[1],inactive
CCCCOCCOCCO,outcome,[2],inactive
same,outcome,[3],inactive
same,outcome,[4],inactive
same,outcome,[1],inactive
same,outcome,[5],inactive
same,outcome,[6],inactive
same,outcome,[7],inactive
same,outcome,[8],inactive
same,outcome,[9],inactive
OCCN1CCOCC1,outcome,[1],inactive
CCC(=O)OCC=Cc1ccccc1,outcome,[1],inactive
NS(=O)(=O)c1cc(C(=O)O)c(NCc2ccco2)cc1Cl,outcome,[1],inactive
C1COCO1,outcome,[1],inactive
c1ccc2c(c1)-c1ccc3ccc4cccc5cc-2c1c3c45,outcome,[1],inactive
CCC=C(C)C=O,outcome,[1],inactive
C=C1CC[C@H]2O[C@]2(C)CC[C@@H]2[C@@H]1CC2(C)C,outcome,[1],inactive
CC=CC(=O)C1=C(C)C=CCC1(C)C,outcome,[1],inactive
C[C@]12CC[C@@H]3c4ccc(O)cc4CC[C@H]3[C@@H]1CC[C@@H]2O,outcome,[2],inactive
same,outcome,[3],inactive
same,outcome,[4],inactive
same,outcome,[1],inactive
same,outcome,[5],inactive
same,AC50,[6],29 µM (active) and 16.7 µM (active)
same,outcome,[6],inactive
same,outcome,[7],inactive
same,AC50,[10],32 µM (active) and 34.9 µM (active)
same,outcome,[10],inactive
same,outcome,[8],inactive
same,AC50,[9],31.7 µM (active) and 34.6 µM (active)
same,outcome,[9],inactive
O=C1CCC(=O)N1,outcome,[1],inactive
C#C[C@]1(O)CC[C@H]2[C@@H]3CCc4cc(O)ccc4[C@H]3CC[C@@]21C,outcome,[2],inactive
same,outcome,[3],inactive
same,outcome,[4],inactive
same,outcome,[5],inactive
same,AC50,[6],9 µM (active) and 6.58 µM (active) and 7.36 µM (active)
same,AC50,[10],15.2 µM (active) and 16.2 µM (active)
same,outcome,[8],inactive
same,AC50,[9],11.7 µM (active) and 13.9 µM (active) and 7.67 µM (active)
O=c1cc[nH]cc1,outcome,[1],inactive
CCO[Si](CCC#N)(OCC)OCC,outcome,[1],inactive
C=C(C)C(=O)OCCOCCOC(=O)C(=C)C,outcome,[1],inactive
N#CCCNCCC#N,outcome,[1],inactive
CC(=O)OCC=C(C)CCC=C(C)CCC=C(C)C,outcome,[1],inactive
CC(O)CN (configuration not stated),outcome,[1],inactive
CC(C)N(c1ccccc1)C(C)C,outcome,[1],inactive
c1ccc(Sc2ccccc2)cc1,outcome,[1],inactive
Cc1cc(O)c(C)c(C)c1O,outcome,[1],inactive
O=C(O)c1ccc(C(=O)O)c(C(=O)O)c1,outcome,[1],inactive
COC(=O)c1ccc(C(=O)OC)cc1,outcome,[2],inactive
same,outcome,[3],inactive
same,outcome,[4],inactive
same,outcome,[1],inactive
same,outcome,[5],inactive
same,outcome,[6],inactive
same,outcome,[7],inactive
same,outcome,[10],inactive
same,outcome,[8],inactive
same,outcome,[9],inactive
C=C(C)C(N)=O,outcome,[2],inactive
same,outcome,[3],inactive
same,outcome,[4],inactive
same,outcome,[1],inactive
same,outcome,[5],inactive
same,outcome,[6],inactive
same,outcome,[7],inactive
same,outcome,[10],inactive
same,outcome,[8],inactive
same,outcome,[9],inactive
CCC(CC)CO,outcome,[1],inactive
CC(C)(C)c1cc(CCC(=O)OCCSCCOC(=O)CCc2cc(C(C)(C)C)c(O)c(C(C)(C)C)c2)cc(C(C)(C)C)c1O,outcome,[1],inactive
Cc1ccccc1S,outcome,[1],inactive
O=C(c1ccc(OCCN2CCCCC2)cc1)c1c(-c2ccc(O)cc2)sc2cc(O)ccc12,AC50,[2],50 µM (active)
same,AC50,[3],50 µM (active)
same,AC50,[4],77.4 µM (active)
same,AC50,[1],28.3 µM (active) and 28.6 µM (active) and 34.3 µM (active)
same,outcome,[1],inactive
same,AC50,[5],84.9 µM (active) and 71.8 µM (active) and 42.8 µM (active)
same,AC50,[6],68.6 µM (active) and 62.8 µM (active) and 36.4 µM (active)
same,AC50,[7],69.8 µM (active) and 74.5 µM (active) and 35.6 µM (active)
same,AC50,[10],74.5 µM (active) and 71.4 µM (active) and 26.1 µM (active)
same,AC50,[8],68.2 µM (active) and 68.5 µM (active) and 25.1 µM (active)
same,AC50,[9],72.8 µM (active) and 81.5 µM (active) and 36.2 µM (active)
CC/C(=C(\c1ccccc1)c1ccc(OCCN(C)C)cc1)c1ccccc1,AC50,[2],45.8 µM (active)
same,outcome,[2],inactive
same,AC50,[3],45.8 µM (active) and 96.2 µM (active)
same,AC50,[4],63.5 µM (active) and 73.5 µM (active)
same,outcome,[1],inactive
same,AC50,[5],33.7 µM (active) and 69.5 µM (active) and 35.2 µM (active)
same,outcome,[5],inactive
same,AC50,[6],47.8 µM (active) and 84.4 µM (active) and 43.5 µM (active)
same,outcome,[6],inactive
same,AC50,[7],74.8 µM (active) [middle of 5 runs]
same,AC50,[10],86.9 µM (active) [middle of 4 runs]
same,outcome,[10],inactive
same,AC50,[8],22.9 µM (active) and 46.5 µM (active) and 32.3 µM (active)
same,outcome,[8],inactive
same,AC50,[9],75.4 µM (active) [middle of 4 runs]
